Where a name gives a salt, the structure may show the parent alone.
The compounds below were run on Danio rerio larvae (5 dpf) (assay: combined upward orientation toward moving lines (periods 7-14) minus DMSO control (percentage points); higher = more orientation with moving lines than DMSO larvae). Settings: 10 µM; exposure time: 3 h pre-incubation + 3 h imaging.
Experimental: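 Wild-type 5 dpf zebrafish larvae (n=48 per drug, 96-well plates, 28.5 °C) were exposed to Tocris FDA-approved library compounds at 10 µM (0.1% DMSO) for 3 h before and 3 h during imaging. Images were taken every 6 s during visual and acoustic stimuli, and larvae were tracked with Z-LaP Tracker. Each measure is the treated-group mean minus the DMSO control mean (n=844), in percentage points. This mapping covers compounds with 5-character plate codes.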
In the case of `COc1ccc(C(CN(C)C)C2(O)CCCCC2)cc1` (stereo unspecified) [Venlafaxine hydrochloride], the “combined upward orientation toward moving lines” value is reported as 0.349.

Source: the supplement of paper PMC9950053
